D2 antagonist = antagonizes the human D2 dopamine receptor | inhibition, % at 10 µM | HEK293 TREx D2 cells, calcium flux, dopamine EC80 | P14416 | actives 2% (n = 340,000); in the data active = inhibition above about 30%; inactive = below that, where a call was filed
Target sequence (P14416 whole entry, looked up): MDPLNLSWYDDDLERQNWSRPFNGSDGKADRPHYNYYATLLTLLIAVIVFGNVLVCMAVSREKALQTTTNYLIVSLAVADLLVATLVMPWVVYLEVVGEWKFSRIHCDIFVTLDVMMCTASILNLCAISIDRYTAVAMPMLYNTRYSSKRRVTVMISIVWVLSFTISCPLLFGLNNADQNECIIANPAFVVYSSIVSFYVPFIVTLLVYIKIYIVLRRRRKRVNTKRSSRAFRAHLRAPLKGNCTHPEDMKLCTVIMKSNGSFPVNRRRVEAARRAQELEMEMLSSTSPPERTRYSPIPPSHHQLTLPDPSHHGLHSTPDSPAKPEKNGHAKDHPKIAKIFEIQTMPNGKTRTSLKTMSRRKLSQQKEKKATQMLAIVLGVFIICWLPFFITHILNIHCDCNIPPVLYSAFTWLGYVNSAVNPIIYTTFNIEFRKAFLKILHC
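Tetracycline-induced HEK293 TREx cells expressing D2 receptor forced-coupled to calcium signalling, loaded with no-wash calcium dye. Compounds added and calcium flux read 180 s, then dopamine added at EC80 and read a further 180 s.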
D2 ag-1 = agonists of human D2 dopamine receptor (beta-arrestin); activation, % (concentration not given with the values); DiscoveRx PathHunter D2 beta-arrestin, luminescence, 90 min; 100% = 57 uM dopamine signal; actives 0.084% (n = 360,000); in the data active = activation above about 40%; inconclusive = between about 15% and that limit
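Agonist mode: compounds alone added to overnight-plated D2 PathHunter cells for 90 min at 37 C, with 57 uM final dopamine (EC100) defining full response. Beta-arrestin recruitment detected by chemiluminescent reagent, read after 1 h at ambient temperature.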
D2 ag-2 = D2 dopamine receptor (human) agonism; P14416; HEK293 T-REx D2 cells, calcium flux agonist mode; activation, % at 2 µM; actives 0.53% (n = 340,000); AID 485358;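 active = activation over 3 SD above normal in the single-dose calcium agonist read, cut at about 30% in these data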
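Agonism is scored from calcium flux in a force-coupled, inducible HEK293 cell line expressing D2, read kinetically for 180 s after compound addition against dopamine controls.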
D2 PAM-1 = positive allosteric modulators of human D2 dopamine receptor | HEK293 T-REx D2, calcium flux, EC20 dopamine potentiation | potentiation, % at 10 µM | actives 0.34% (n = 340,000) | AID 485347;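 active = potentiation over 3 SD above the plate norm, cut at about 30% in these data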
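Potentiation of an EC20 dopamine calcium response measured kinetically over 180 s, after a preceding 180 s compound-only read flagging agonists. Cells: inducible Hek293 Trex D2 line, 4000/well, cultured overnight at 30 C before dye loading.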
D2 PAM-2 = positive allosteric modulators of human D2 dopamine receptor; P14416; DiscoveRx D2 beta-arrestin cells, luminescence, 90 min; 100% = 57 uM dopamine signal; potentiation, % (no concentration beside the values); actives 0.23% (n = 360,000); in the data active = potentiation above about 50%; inconclusive = mostly about 30% to 49%
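D2 cells co-treated with compound plus 50 nM dopamine (EC20) for 90 min at 37 deg C to detect potentiation. Beta-arrestin recruitment was read as enzyme-fragment luminescence after 1 h at ambient temperature. Full response was set by 57 uM dopamine.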
D3 arrestin ag = confirmation of human D3 dopamine receptor agonists, beta-arrestin. shares compounds with D2 ag-2. Potency, µM (top dose mostly 76.9 µM), actives largely listed as activators. DiscoveRx D3 beta-arrestin cells, luminescence, 90 min. actives 4% (n = 2,300); note: nearly all actives have a fitted effect of over 70% in size
D2 ag-3 = counter-screen for D3 agonists: human D2 dopamine receptor agonism. actives 5.9% (n = 2,300). DiscoveRx PathHunter D2 beta-arrestin, luminescence, 90 min; response scale: percent relative to full dopamine signal. AID 720507. shares compounds with D2 ag-2. Potency, µM (titrated, usually from 76.9 µM), most hits filed as activators; note: nearly all actives have a fitted effect of over 70% in size
Each line names hits and unclear results; the compound was inactive in the other large screens (follow-up assays come after a bar, where shown). Rows were chosen to be rich in hits. Some 2.4% of all compounds tested hit in one or more screens of this group. Unless noted, calls come from the whole dose curve; as a rule, active = well fitted activation curve with a large enough effect; inconclusive = small, poorly fitted or top-dose-only effect; inactive = flat fitted curve, though single readings scatter.

COc1ccccc1C1(O)CCN(CC(=O)Nc2nc(-c3ccccc3)cs2)CC1	D2 ag-2 32 | D3 arrestin ag inactive | D2 ag-3 inactive
COc1ccc(NC(=O)COC(=O)Cn2cnc3ccccc3c2=O)cc1OC	none
O=c1c2cccnc2[nH]c(=S)n1CCCN1CCN(c2ccccc2F)CC1	D2 antagonist 116, D2 ag-1 inconclusive, D2 ag-2 82 | D3 arrestin ag inactive | D2 ag-3 inconclusive
Cc1ccc(NC(=O)CN2C(=O)C(c3ccc(C)cc3)=NC23CCCCCC3)cc1	none (no result: D2 antagonist, D2 ag-1, D2 PAM-2)
N#Cc1c(-c2ccco2)cc(-c2cccnc2)nc1N	none
COc1ccc(C)cc1NC(=O)NC(C)c1ccc2c(c1)OCO2 (configuration not stated)	D2 ag-2 65 | D3 arrestin ag inactive | D2 ag-3 inactive
CCOC(=O)N1CCC(NCCNC(=O)c2ccccc2Cl)CC1	D2 antagonist 56.3 | D3 arrestin ag inactive | D2 ag-3 inactive
CC(=O)SC1CC(=O)N(c2c(C)cccc2C)C1=O (configuration not stated)	D2 ag-2 55 | D3 arrestin ag inactive | D2 ag-3 inactive
O=C(NCCNC1CCC(c2ccccc2)CC1)c1cccs1 (configuration not stated)	D2 antagonist 48.2, D2 ag-2 50.5 | D3 arrestin ag inactive | D2 ag-3 inactive
CCOc1ccccc1NC(=O)NCc1ccc2c(c1)OCO2	none
O=C(CN1CCN(C/C=C/c2ccccc2)CC1)NC(=O)NC1CCCCC1	D2 antagonist 71 | D3 arrestin ag inactive | D2 ag-3 inactive
CCN(C(=O)C1CCC(CNS(=O)(=O)c2cccc3nsnc23)CC1)c1ccc(C)c(C)c1 (configuration not stated)	none (no result: D2 antagonist, D2 ag-1, D2 PAM-2)
Cc1sc2nc(CSCC(=O)Nc3ccc(C(F)(F)F)cc3)[nH]c(=O)c2c1C	none | D3 arrestin ag inactive | D2 ag-3 inactive
COc1ccc(S(=O)(=O)N2CCOC23CCN(C(=O)c2ccccc2Br)CC3)cc1	D2 PAM-1 71
CC(C)N(C(=O)Nc1ccc2nsnc2c1)C(C)C	D2 ag-2 53 | D3 arrestin ag inconclusive | D2 ag-3 inactive
COc1ccccc1CNC(=O)CC1N=C2c3ccccc3N=C(SCC(=O)Nc3ccc(F)cc3)N2C1=O (configuration not stated)	none (no result: D2 antagonist, D2 ag-1, D2 PAM-2)
COC(=O)c1[nH]c2cc(C)ccc2c1NC(=O)CN1CCOCC1	none
Cc1cc(C)c(NC(=O)C(C)n2nc(-c3ccc(C)c(C)c3)ccc2=O)c(C)c1 (configuration not stated)	none (no result: D2 antagonist, D2 ag-1, D2 ag-2, D2 PAM-2)
CN(C)S(=O)(=O)c1ccc(NC(=O)CN2CCN(c3ccccn3)CC2)cc1	D2 antagonist 30, D2 ag-1 inconclusive, D2 ag-2 65 | D3 arrestin ag 1.4µM | D2 ag-3 inconclusive
COc1ccc(CN=Cc2[nH]c3ccc(Br)c(Cl)c3c2O)cc1	D2 antagonist 43, D2 ag-2 51 | D3 arrestin ag inactive | D2 ag-3 inactive
CCOC(=O)N1CCC(NCCNC(=O)c2cccs2)CC1	none (no result: D2 PAM-1) | D3 arrestin ag inactive | D2 ag-3 inactive
COc1ccc(S(N)(=O)=O)cc1C(=O)NCCCN1CCN(c2cccc(Cl)c2)CC1	D2 antagonist 50, D2 ag-2 56 | D3 arrestin ag inactive | D2 ag-3 inactive
CCOc1cc(CNCc2ccccc2)ccc1OCc1ccc(Cl)cc1	none (no result: D2 antagonist, D2 ag-2, D2 PAM-1)
CCc1cccc(CC)c1NC(=S)NCCc1ccc(O)c(O)c1	D2 ag-2 36.4 | D3 arrestin ag 39.8µM | D2 ag-3 inconclusive
CCCCC/C=C/C1=CC(=O)C[C@H](c2ccc3c(c2)OCO3)C1	D2 antagonist 31 | D3 arrestin ag inactive | D2 ag-3 inactive
COc1cccc(CN2CCN(C(=O)c3cccs3)CC2)c1OC	D2 antagonist 71, D2 ag-1 inconclusive, D2 ag-2 90 | D3 arrestin ag inconclusive | D2 ag-3 inconclusive
CCCCN(CC)CCCNC(=O)CC1Oc2ccccc2NC1=O (configuration not stated)	D2 antagonist 87, D2 ag-1 53, D2 ag-2 81, D2 PAM-2 inconclusive | D3 arrestin ag inconclusive | D2 ag-3 50µM
COCCn1c(=O)[nH]c2cc(C(=O)NCCN3CCN(c4cccc(Cl)c4)CC3)ccc2c1=O	D2 antagonist 87, D2 ag-2 59 | D3 arrestin ag inactive | D2 ag-3 inconclusive
COc1ccc(OC)c(NC(=O)CCN2CCN(C/C=C/c3ccccc3)CC2)c1	D2 ag-2 49 | D3 arrestin ag inactive | D2 ag-3 inactive
